Each structure is given as a SMILES string. Several values for one entry are separate records, joined by “and”; a condition that tells them apart may be missing. Equal entries are not always repeated. The source holds several records for some structures; these can differ, active in one and inactive in another. Activity calls are given as the source filed them. Rule for the calls: active = hit-call score of the fitted dose curve at least 0.9, where 1 is the maximum; inactive = score below 0.9.

One may read the AC50 as the midpoint of the concentration-response curve, whichever way the signal moves.

Read-out in the assay: Thrombomodulin, THBD (gene 7056)
Kind of assay: BSK_3C_Thrombomodulin: BioMAP Diversity Plus: 3C Assay for Thrombomodulin Biomarker Activity (AID 2283029). The note with it: primary human endothelial cells (HUVEC); actives raise or lower the signal. As for the experimental part:
BSK_3C is a cell-based, multiplexed-readout assay that uses umbilical vein endothelium, a human vascular primary cell, with measurements taken at 24 hours after chemical dosing in a 96-well plate.BSK_3C_Thrombomodulin is an assay component measured in the BSK_3C assay. It measures Thrombomodulin antibody related to regulation of gene expression using ELISA technology.Data from the assay component BSK_3C_Thrombomodulin was analyzed into 1 assay endpoint. This assay endpoint, BSK_3C_Thrombomodulin, was analyzed with bidirectional fitting relative to DMSO as the negative control and baseline of activity. Using a type of binding reporter, gain or loss-of-signal activity can be used to understand changes in the signaling as they relate to the gene THBD. Furthermore, this assay endpoint can be referred to as a primary readout, because this assay has produced multiple assay endpoints where this one serves a signaling function. To generalize the intended target to other relatable targets, this assay endpoint is annotated to the gpcr intended target family, where the subfamily is rhodopsin-like receptor.
The levels of cell surface (or secreted, indicated by the prefix "s") biomarker endpoints were measured by ELISA. Overt cytotoxicity to cells in confluent adherent cultures (all systems other than the BT system) was assessed by measuring total protein levels using sulforhodamine B (SRB) staining in parallel cultures at the time of biomarker measurements, indicated as SRB endpoints. For proliferation assays for adherent cell types, individual cell types are cultured at sub-confluence and relative cell numbers quantified by SRB staining at time points optimized for each system (48 h: 3C and CASM3C systems; 72 h: BT and HDF3CGF systems; 96 h: SAg system). SRB was performed by staining cells with 0.1% SRB after fixation with 10% TCA and reading wells at 560 nm.Viability and proliferation of PBMC (T cells) was quantified by Alamar Blue reduction for the SAg and BT systems. For PBMC viability (referred to as PBMC Cytotoxicity within the assay endpoint names), cells were plated (75,000/well in a 96-well plate) and then chemical samples added for 1 h before addition of activators, SEB and TSST-1 (20 ng/mL final concentration each). Cells were incubated for 90 h. Then, Alamar Blue (20 uL/well) (Invitrogen, Cat DAL1100) was added for 6 h, and the plates were read with a fluorescence microplate reader at 546/580 nm (excitation/emission). For PBMC proliferation, cells were plated and activated as above but incubated for only 16 h prior to addition of Alamar Blue. Plates were read after 6 h.
For `CCn1cc(C(=O)O)c(=O)c2ccc(C)nc21`, the outcome was inactive.

Turning to `CC/C(=C(\c1ccccc1)c1ccc(OCCN(C)C)cc1)c1ccccc1`, the AC50 is 12.6 µM (active) and the outcome was inactive.

For the molecule `CC(=O)OC(C)(C)C1CC=C(C)CC1` (stereo not given), the result was inactive.

As to `CCCO[Si](OCCC)(OCCC)OCCC`, the result was inactive.

For the molecule `CC(=O)CCC=C(C)CCC=C(C)C`, the outcome was inactive.

As for `CCCCOCCOCCO`, the outcome was inactive.

`CCCCCCCCCCCCS`: the result was inactive.

For `NC(=O)c1c(Cl)cccc1Cl`, the result was inactive.

In the case of `O=C(O)C(F)(F)C(F)(F)C(F)(F)C(F)(F)C(F)(F)C(F)(F)C(F)(F)C(F)F`, the outcome was inactive.

With `CCCCN(CCO)CCO`, the result was inactive.

Turning to `O=C1OC2(c3ccc(O)cc3Oc3cc(O)ccc32)c2ccccc21`, the outcome was inactive.

`C=C(F)C(=O)OC(C(F)(F)F)C(F)(F)F`: the result was inactive.

`CCOC(=O)C=Cc1ccccc1`: the outcome was inactive.

With `OCC(F)(OC(F)(F)C(F)(OC(F)(F)C(F)(F)C(F)(F)F)C(F)(F)F)C(F)(F)F` (stereo not given), the AC50 is 4.76 µM (active) and 2.31 µM (active).

Regarding `CC1(C)[C@H](C=C(Cl)Cl)[C@H]1C(=O)OCc1cccc(Oc2ccccc2)c1`, the outcome was inactive.

`CCCCCCCCCC(=O)OCC`: the AC50 was 29.7 µM (active).

As for `CCCCCCCC1CCCC1=O` (stereo not given), the result was inactive.

Consider `CC=CC(=O)C1=C(C)C=CCC1(C)C`, for which the outcome was inactive.

Regarding `CC(C)Cc1ccc(C(C)C(=O)O)cc1` (stereo not given), the result was inactive.

Take `C=CC(=O)OCC(CO)(COC(=O)C=C)COC(=O)C=C`: the outcome was inactive.

As for `COc1ccccc1NC(=O)CC(C)=O`, the outcome was inactive.

Take `C[C@]12CC[C@@H]3c4ccc(O)cc4CC[C@H]3[C@@H]1CC[C@@H]2O`: the result was inactive.

`O=C(c1ccc(OCCN2CCCCC2)cc1)c1c(-c2ccc(O)cc2)sc2cc(O)ccc12`: the result was inactive.

Regarding `C=C1CC/C=C(\C)CC[C@@H]2[C@@H]1CC2(C)C`, the result was inactive.

`c1ccc(OCCOc2ccccc2)cc1`: the result was inactive.

In the case of `C=C(C)C(N)=O`, the result was inactive.

`CCC(=O)OCC=Cc1ccccc1`: the outcome was inactive.

Take `C=C(C)C(=O)OCCC(F)(F)C(F)(F)C(F)(F)C(F)(F)C(F)(F)C(F)(F)C(F)(F)C(F)(F)F`: the outcome was inactive.

On to `CC(C)CCCC(C)(C)O`, for which the outcome was inactive.

Take `CC(=O)OCC=C(C)CCC=C(C)CCC=C(C)C`: the outcome was inactive.

With `CCOC(=O)CCCCCCCCC(=O)OCC`, the outcome was inactive.

Turning to `O=S(=O)(O)C(F)(F)C(F)(F)OC(F)(F)C(F)(F)F`, the result was inactive.

Consider `c1ccc(Sc2ccccc2)cc1`, for which the AC50 is 20 µM (active).

With `Nc1ccc(N)c([N+](=O)[O-])c1`, the outcome was inactive.

In the case of `CC(C)(CO)CO`, the result was inactive.

Take `CC1=CC(C)C(C=O)C(C)C1` (stereo not given) (tested in a mixture with another compound): the result was inactive.

On to `COC(=O)c1ccc(C(=O)OC)cc1`, for which the outcome was inactive.

In the case of `OCCN1CCOCC1`, the result was inactive.

In the case of `c1ccc2c(c1)-c1ccc3ccc4cccc5cc-2c1c3c45`, the outcome was inactive.
